Screening results (PubChem)
Sampled rows, rich in hits. Any-hit rate of the full collection: about 8%.
HCMV inh: qHTS Assay for inhibitors of the human cytomegalovirus (HCMV); HFF cells, HCMV-luciferase reporter, 72 h; hits give low values; activity change, negative = inhibition, % at 57.5 µM; 410,000 tested, 4.5% active; in the data active = activity change below about -60%; inconclusive = no clear call, values can overlap the other calls; inactive = above about -39%
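Steps: HFFs plated, 16 h 37C; compounds added; HCMV-luciferase added to MOI 1 PFU/cell; 72 h 37C; OneGlo reagent, 5 min room temperature; luminescence read, normalized to controls.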
Lassa entry inh: qHTS for Inhibitors of binding or entry into cells for Lassa Virus. Lassa virus pseudotype entry inhibition, cell reporter. Potency, µM (series often up to 37.9 µM), usual class: inhibitors. 300,000 tested, 1.2% active; calls by dose curve; tested in HEK293 cells; note: nearly all actives have a fitted effect of over 50% in size
SARS PLP yeast: qHTS of Yeast-based Assay for SARS-CoV PLP. S. cerevisiae expressing SARS-CoV PLpro, growth rescue. Potency, µM (top dose mostly 32.9 µM), most hits filed as activators. 330,000 tested, 0.19% active; calls by dose curve; note: nearly all actives have a fitted effect of over 55% in size
FMDV antiviral: High Throughput Screening for Foot and Mouth Disease Virus Antivirals; FMDV antiviral cell-based qHTS; Potency, µM (highest dose often 57.9 µM), actives largely listed as inhibitors; 410,000 tested, 1.2% active; AID 1159524, 2015; calls by dose curve; tested in HEK293T cells; note: read-out not given here; nearly all actives have a fitted effect of over 45% in size
MARV entry inh: qHTS for inhibitors of binding or entry into cells for Marburg Virus; Marburg virus pseudotyped entry inhibition, cell reporter; Potency, µM (titrated, usually from 37.8 µM), most hits filed as inhibitors; 300,000 tested, 1.8% active; AID 540276, 2011; calls by dose curve; tested in HEK293 cells
HCV inhibitor: qHTS Assay for Inhibitors of Hepatitis C Virus (HCV) | Huh7.5.1 HCVcc-Cre infection, luciferase reporter, 44 h | Potency, µM (doses to about 41.8 µM), usual class: inhibitors | 340,000 tested, 3.4% active; active = well fitted inhibition curve with a large enough effect; inconclusive = small, poorly fitted or top-dose-only effect, or another doubt; inactive = no such curve, though single readings can be large or run the other way
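Infectious HCVcc-Cre (~0.5 moi) was added to cells just after compound, with cells seeded 4 h earlier at 1,000 per well. Luciferase activity after 44 h culture reported infection; substrate was incubated 15 min at room temperature before reading.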
Of the large screens only hits and unclear results are named; the others gave an inactive call; ! = not active in a repeat.

O=C(NNC(=O)c1ccccc1Br)c1ccncc1	HCMV inh -65 (no result: Lassa entry inh, MARV entry inh)
Cc1nn(-c2ccccc2)c(C)c1C(=O)OC(C)C(=O)NC1CCCCC1C (stereo not drawn)	HCMV inh inconclusive, FMDV antiviral inconclusive, HCV inhibitor 11µM (no result: Lassa entry inh, MARV entry inh)
CC(=O)Nc1ccc(NC(=O)CCn2cnnn2)cc1	none (no result: Lassa entry inh)
ClC(Cl)(Cl)c1nc2ccccc2n2nncc12	HCMV inh -88, Lassa entry inh inconclusive, FMDV antiviral inconclusive, MARV entry inh 4.5µM, HCV inhibitor 13µM
NC(=O)N=Nc1c(O)[nH]c2ccc([N+](=O)[O-])cc12	none (no result: Lassa entry inh, MARV entry inh)
C/C(=N\Nc1nc2ccccc2nc1C)c1ccccc1O	none
O=C(Nc1ccccc1-c1nc2ccccc2s1)c1ccco1	HCV inhibitor 4µM
O=C(Nc1ccc(Br)c(C(F)(F)F)c1)c1ccc(C(F)(F)F)cc1	HCMV inh -97, Lassa entry inh inconclusive, MARV entry inh inconclusive, HCV inhibitor inconclusive
C=CCNc1ncnc2c1[nH]c1ccc(Cl)cc12	HCMV inh -97, Lassa entry inh 10µM, FMDV antiviral inconclusive, MARV entry inh inconclusive, HCV inhibitor inconclusive
COc1ccc2nc(NN=C(C)c3ccccn3)cc(C)c2c1	HCMV inh -99, Lassa entry inh inconclusive, MARV entry inh inconclusive, HCV inhibitor inconclusive (no result: SARS PLP yeast)
CCOc1ccc(C(=O)Nc2ccc(N3CCN(C(C)=O)CC3)cc2)cc1[N+](=O)[O-]	none (no result: Lassa entry inh, MARV entry inh)
Cc1cccc2c1-c1sc(C(=O)N(C)c3cccc(Cl)c3)cc1CO2	none (no result: Lassa entry inh, SARS PLP yeast, HCV inhibitor)
COc1ccccc1-c1nn(CCC(=O)Nc2ccc(C)cc2)c2nc(C)cc(C)c12	none (no result: SARS PLP yeast, HCV inhibitor)
Cc1oc(-c2ccccc2)cc1C(=O)NCc1ccncc1	none (no result: Lassa entry inh, MARV entry inh)
CCN(CC)C(=O)c1cc(S(=O)(=O)N2CCCCC2)c[nH]1	none (no result: Lassa entry inh, MARV entry inh)
Cc1[nH]c2ccccc2c1C1(O)C(=O)N(Cc2ccc(Cl)cc2)c2ccccc21 (stereo not drawn)	HCMV inh -99, Lassa entry inh inconclusive (no result: SARS PLP yeast, HCV inhibitor)
COc1ccc(N(Cc2ccccc2)C(=O)CSc2nnc(Cn3nnc4ccccc43)o2)cc1	Lassa entry inh inconclusive, FMDV antiviral inconclusive, MARV entry inh inconclusive, HCV inhibitor 14µM
O=C(c1ccco1)N1N=C(c2cccs2)CC1c1ccccc1O (stereo not drawn)	HCMV inh -68, FMDV antiviral inconclusive
COc1ccc(CN(C(=O)CSc2nnc(-c3ccc(F)cc3)o2)c2ccc(F)cc2)cc1	Lassa entry inh inconclusive, HCV inhibitor inconclusive
Oc1ccccc1O	Lassa entry inh inconclusive, MARV entry inh 2.5µM!, HCV inhibitor inconclusive (no result: SARS PLP yeast)
C=C(C)CNC(=S)N=Nc1c(O)[nH]c2ccc([N+](=O)[O-])cc12	HCV inhibitor 25µM
NC(CO)C(=O)NNCc1ccc(O)c(O)c1O (stereo not drawn)	HCMV inh inconclusive, Lassa entry inh inconclusive, SARS PLP yeast inconclusive, MARV entry inh 5µM!
O=C(Nc1ccccc1)N1N=CCC1c1ccccc1 (stereo not drawn)	HCMV inh inconclusive
CNC(=O)c1ccccc1NC(=O)c1cccc(S(=O)(=O)N2CCC(C)CC2)c1	Lassa entry inh 22µM, MARV entry inh inconclusive, HCV inhibitor inconclusive
COc1ccc(C2=NCC(C)n3c2c2ccc(OC)cc2[n+]3[O-])cc1 (stereo not drawn)	none (no result: Lassa entry inh, SARS PLP yeast, FMDV antiviral, MARV entry inh, HCV inhibitor)
CCN(C(=O)c1cc(S(=O)(=O)N2CCOCC2)cn1C)c1ccc(OC)cc1	HCMV inh -67 (no result: SARS PLP yeast, MARV entry inh, HCV inhibitor)
COc1ccc(NC(=O)CSc2nc3nc(C)c(Cc4ccccc4Cl)c(C)n3n2)cc1OC	Lassa entry inh inconclusive (no result: SARS PLP yeast, MARV entry inh, HCV inhibitor)
CCc1cccc(NC(=O)CSc2nncn3c2cc2sccc23)c1	HCMV inh inconclusive (no result: SARS PLP yeast, MARV entry inh, HCV inhibitor)
CCN(CC)CCNC(=O)c1ccc2c(=O)n3nc(Nc4cccc(Cl)c4C)sc3nc2c1	Lassa entry inh inconclusive (no result: SARS PLP yeast, MARV entry inh, HCV inhibitor)
Nc1ccc(N2CCN(c3ccc(F)cc3)CC2)cc1	HCMV inh -60, Lassa entry inh inconclusive
COc1ccccc1CNC(=O)CN1C(=O)COc2ccc(S(=O)(=O)N3CCC(C)CC3)cc21	none (no result: SARS PLP yeast, HCV inhibitor)
CN(CCCC(=O)Nc1ccccc1F)S(=O)(=O)c1ccc(F)cc1	HCMV inh -61
O=P(O)(O)CN1CCNCCN(CP(=O)(O)O)CCNCC1	HCMV inh -61, MARV entry inh inconclusive, HCV inhibitor inconclusive (no result: SARS PLP yeast)
Cc1ccc(CNC(=O)c2cc(-c3ccc(C)cc3)nc3n[nH]c(-c4cccc([N+](=O)[O-])c4)c23)cc1	none (no result: SARS PLP yeast, MARV entry inh, HCV inhibitor)
CN(CCCC(=O)Nc1ccc(OC(F)F)cc1)S(=O)(=O)c1ccc(F)cc1	FMDV antiviral inconclusive, HCV inhibitor 11µM (no result: Lassa entry inh)
Cc1c(/C=C(\C#N)C(=O)Nc2cccc(Cl)c2)c2ccccc2n1Cc1ccccc1	FMDV antiviral inconclusive (no result: SARS PLP yeast, MARV entry inh, HCV inhibitor)
O=C(Cn1nc(-c2ccccc2Cl)ccc1=O)Nc1ccccc1-c1ccccc1	HCMV inh -64, HCV inhibitor inconclusive
CC(OC(=O)C1=NN(c2ccccc2)C(=O)CC1)C(=O)NC1CCCCC1C (stereo not drawn)	none (no result: Lassa entry inh, MARV entry inh)
Cc1cc(C)n(-c2nc(NCCN(C)C)c3c4c(sc3n2)COC(C)(C)C4)n1	HCMV inh inconclusive, Lassa entry inh 13µM, MARV entry inh 7.1µM, HCV inhibitor inconclusive
CCc1nc2sc3c(O)cc(=O)[nH]c3c2cc1C	HCMV inh -81
Cc1cc(C)n(-c2nc(NCCC(C)C)c3c4c(sc3n2)COC(C)(C)C4)n1	HCMV inh -96, MARV entry inh inconclusive
CC1(C)CC(=O)C=C(c2ccc(Oc3ccccc3)cc2)C1=O	none (no result: Lassa entry inh, SARS PLP yeast, MARV entry inh, HCV inhibitor)
Cc1ccc(S(=O)(=O)OCCc2ccccc2)cc1	none (no result: HCMV inh, Lassa entry inh, SARS PLP yeast, FMDV antiviral, HCV inhibitor)
CCOC(=O)C(Cc1ccccc1)(Nc1ccccc1OC)C(O)c1ccccc1Br (stereo not drawn)	none (no result: Lassa entry inh, SARS PLP yeast, FMDV antiviral, MARV entry inh, HCV inhibitor)
COC(=O)c1ccc(C2c3c(oc4ccc(C)cc4c3=O)C(=O)N2Cc2ccc3c(c2)OCO3)cc1 (stereo not drawn)	HCMV inh -109 (no result: SARS PLP yeast, HCV inhibitor)
O=C(CCn1cnnn1)Nc1ccc(F)cc1	HCMV inh -103!, MARV entry inh inconclusive
COc1cc(OC)cc(C(=O)N[C@H](C(=O)Nc2cc(C)cc(C)c2)C(C)C)c1	HCMV inh -76, HCV inhibitor inconclusive
O=S(=O)(c1ccc(C2CCCCC2)cc1)N1CCN(c2cc(Cl)ccc2Cl)CC1	none (no result: SARS PLP yeast, HCV inhibitor)
COc1ccc(CN(C(=O)CSc2nnc(-c3c[nH]c4ccccc34)o2)c2ccc(F)cc2)cc1OC	HCMV inh -70, Lassa entry inh 7.1µM, FMDV antiviral inconclusive, MARV entry inh inconclusive, HCV inhibitor 5µM
C=CCNc1ncnc2c1cnn2-c1ccc(Cl)cc1	MARV entry inh inconclusive
